ChEMBL document CHEMBL4513216, “Probing the Open Global Health Chemical Diversity Library for Multistage-Active Starting Points for Next-Generation Antimalarials” (ACS Infect Dis, 2020)
The whole screen tested about 65,000 compounds, of which about 2,100 (3.2%) showed an effect of 50% or more. The median lay at about -52%. The list comes from a sample in which strong results are over-represented; it also holds similar structures and randomly drawn compounds.

Each compound was assayed on Plasmodium falciparum (assay: Screen against P. falciparum Asexual Blood Stage (ABS), at 5uM). Details: tested at 5 uM.
Assay type: functional, Dd2

| Compound | INHIBITION |
| --- | --- |
| O=C(NCCOc1cccc(Cl)c1Cl)N1CCC2(CC1)OCCO2 | -68.2% |
| CCNC(=O)[C@H]1CN(Cc2ccccc2)C[C@@H]1C(=O)c1ccccc1 | -76.3% |
| Cc1nccc([C@@H]2C[C@@H]3CCN(Cc4c(C)noc4C)C[C@H]3O2)n1 | -6.6% |
| CC(C)=CCN1CCN(C(=O)COc2ccccc2)[C@H]2CS(=O)(=O)C[C@H]21 | -73.8% |
| CCc1ncc(C(=O)N2CC[C@H]3CC[C@@H](C2)N3C)cn1 | -3.55% |
| CCc1cnc(N)nc1NC(C)c1ccc(C)c(C)c1 (centres undefined) | 73.8% |
| O=C(Cc1csc(-c2ccco2)n1)N1CCN(CCO)CC1 | -30.8% |
| O=C1[C@H]2CN(Cc3ccoc3)C[C@H]2CN1Cc1ccncc1 | -110% |
| O=C1Nc2ccccc2C12CCN(Cc1ccccn1)CC2 | -45.4% |
| CCN(C(C)c1cccc(O)c1)S(=O)(=O)c1cccnc1 (centres undefined) | 76.6% |
| CN(C)c1nccc(N2CCO[C@H]3CN(Cc4ccco4)C[C@H]32)n1 | -22% |
| COc1ccc(C(=O)C2CCCN(CCc3ccccc3)C2)c(OC)c1 (centres undefined) | 71.8% |
| CC(C)CN1C[C@@H]2C[C@H](C(=O)NCc3cccnc3)[C@H](C1)O2 | -83.7% |
| CC(C)C1CCCN1C(=O)c1ccc(-n2ncc(C#N)c2N)cc1 (centres undefined) | 71.4% |
| CN1CCCCC1c1ncc2c(n1)CCN(CCCc1ccccc1)C2 (centres undefined) | 89.2% |
| CCCc1nc(N2CCCC3(CCNC3)C2)c2cnn(C)c2n1 (centres undefined) | -53.5% |
| CCn1ccnc1CN1CCCN(C(=O)Cc2csc(C)n2)CC1 | -15.3% |
| c1cc(CO[C@@H]2CC[C@H]3[C@H]2OCCN3CC2CCOCC2)ccn1 | -52.1% |
| c1ccn2cc(CN3CCCC(c4ccn[nH]4)C3)nc2c1 (centres undefined) | 89.1% |
| CC(C)c1nc(N2CCN3CCCC3C2)c2cnn(C)c2n1 (centres undefined) | 12.9% |
| c1ccc(OCC2C[C@@H]3[C@@H](C2)OCCN3Cc2ccoc2)nc1 (some centres undefined) | 12% |
| Cc1nccc([C@@H]2C[C@@H]3CCN(Cc4cccs4)C[C@H]3O2)n1 | -92.1% |

| Compound | INHIBITION |
| --- | --- |
| NCC1Cc2cc(-c3nccc(N4CCC(O)CC4)n3)cc(F)c2O1 (centres undefined) | 83.1% |
| CCCN1CCC[C@]2(CCC(=O)N2Cc2ccncc2)[C@H]1CC | -97.5% |
| Cc1ccc(CC(=O)N2CCN(CC(C)O)CC2)cn1 (centres undefined) | -89.8% |
| O=C(C[C@@H]1COC[C@H]2CN(Cc3ccncc3)C[C@@H]12)N1CCCC1 | -88% |
| c1ccc(-c2cc(CN3C[C@H]4CC[C@@H](C3)N(CC3CCC3)C4)on2)cc1 | 88.4% |
| CCn1ccnc1CN1CCNCC1C (centres undefined) | -43.7% |
| CCNC(=O)[C@@H]1CN(Cc2ccccc2)C[C@H]1C(=O)c1ccc(F)cc1 | -30.5% |
| O=C1NC2(CCNCC2)CC1c1ccncc1 (centres undefined) | -134% |
| CS(=O)(=O)N1CCO[C@@H]2CN(Cc3ccncc3)C[C@@H]2C1 | -25.9% |
| CC(O)c1cccc(Nc2nc(NCCO)c3ccccc3n2)c1 (centres undefined) | 89.4% |
| Cc1ccsc1CN1C[C@@H]2CN(Cc3cccnc3)CCO[C@@H]2C1 | -28.4% |
| Cc1nc(CN2CCO[C@@H]3CNCC[C@@H]3C2)cs1 | -15.7% |
| Cc1cc(CN2C[C@@H]3COC[C@]3(CNC(=O)c3ccco3)C2)no1 | -65.1% |
| O=C(NC1CC(F)(F)C1)[C@]12COC[C@H]1CN(Cc1cccnc1)C2 | -63.2% |
| CCCOc1ccc(C2SCC(=O)Nc3c2c(=O)[nH]n3C(C)C)cc1 (centres undefined) | -95% |
| c1ccc(COC[C@H]2CC[C@H]3[C@H](CCN3Cc3cccs3)O2)nc1 | -43.6% |
| O=C(NCc1ccccn1)[C@]12COC[C@H]1CN(C1CCC1)C2 | -26.3% |
| CC1CN(C)CCN1C(=O)Cc1cc(Cl)c2c(c1)OCCO2 (centres undefined) | -23.7% |
| CCn1cc(C2=CCN(CCCOc3ccccc3)CC2)cn1 | 82% |
| CN(C)C(=O)CN1CCOCC2(C1)CN(c1ncccn1)CCO2 (centres undefined) | -97% |
| CC[C@H]1CN2CC[C@H]1C[C@@H]2CNCc1cccc(C#N)c1 | 34.8% |
| NCC1Cc2cc(Oc3cc(F)c(CN4CCCC4)c(F)c3)ccc2O1 (centres undefined) | 77.8% |

| Compound | INHIBITION |
| --- | --- |
| Cc1ccc(-n2nnc(CC(=O)N3CCN(C4CC4)CC3)c2C)cc1 | -35.9% |
| O=C(c1nc(=O)[nH]c2ccccc12)N1CCCC2(CCNC2)C1 (centres undefined) | -74.6% |
| Cc1noc(C)c1CN1CCCC2(C1)CN(c1nncs1)CCO2 (centres undefined) | -18.9% |
| COc1cc(CNC(C)Cn2cccn2)cc(OC)c1OC (centres undefined) | -12.2% |
| Cn1cc(CN2CCCC(CCc3ccc(F)cc3F)C2)cn1 (centres undefined) | 89.3% |
| CC(=O)N1CC2(CCNCC2)c2cc(C)ccc21 | 1.98% |
| Fc1ccc(CN2CCC3(CC2)CCN(Cc2nccs2)CC3)cc1 | 86.6% |
| Cc1ccc(CN(CCN(C)C)C(=O)Cc2cn3ccccc3n2)o1 | -67.1% |
| CN(C)CCCn1ccnc1C1CCCN(c2ncc(Cl)cc2F)C1 (centres undefined) | 84.4% |
| COc1cc(N2CCN(CC3CC3)c3nc(C)ccc3C2)ncn1 | -65.6% |
| O=c1[nH]ccn1CCCN1CC=C(c2cnn(-c3ccccc3)c2)CC1 | -235% |
| CC(C)N1CCC(NCc2cccnc2N(C)Cc2ccccc2)CC1 | 84.1% |
| NCC1(c2cccc(Br)c2)CCOCC1 | 79.5% |
| CC(C)c1cc(N2CC[C@H](F)C2)n2nccc2n1 | 70.9% |
| CC(C)N1CC[C@@H]2OC[C@H](C(=O)Nc3cccnc3)C[C@@H]2C1 | -33.5% |
| CC(C)(C)c1n[nH]c(C2CN(CC3CCC3)CCO2)n1 (centres undefined) | -108% |
| COCCN1C[C@@H]2OCCN(c3ccnc(N(C)C)n3)[C@@H]2C1 | -31.1% |
| Cn1cccc1C(CNC(=O)COc1ccc(Cl)cc1Cl)N1CCCC1 (centres undefined) | 74.3% |
| CSCCCN1CC[C@@]2(O)CCN(c3ncccn3)C[C@H]2C1 | 16.4% |
| Cc1ccc(CN(CCN(C)C)Cc2c(C)nc3sccn23)o1 | 84.6% |
